Inconclusive results are not listed. Calls of active or inactive are those of the source. Unless noted, the call rests on the fitted dose curve; in most records, active means well fitted curve in the direction sought with a large enough effect in the repeat runs; inconclusive means weak or mixed curves; inactive means no such curve, though single readings can be large; an effect the other way counts as inactive or inconclusive.
Columns and labels:
[1] = qHTS assay to identify small molecule agonists of the vitamin D receptor (VDR) signaling pathway - cell viability counter screen (AID 743224); further: nearly all actives have a fitted effect of over 50% in size
In short: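 Cells: VDR-bla, 2,000/well, settled 4 h. Treatment: compounds in DMSO, 16 h, 37C/5% CO2. Readout: CellTiter-Glo luminescence after 30 min RT.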

[2] = qHTS assay to identify small molecule antagonists of the vitamin D receptor (VDR) signaling pathway - cell viability counter screen (AID 743225); further: nearly all actives have a fitted effect of over 50% in size
In short: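 In this counter screen, VDR-bla HEK 293T cells receive test compound plus 3 nM final calcitriol for 16 h at 37C. Room-temperature steps of 2 h with the beta-lactamase substrate, then 30 min with CellTiter-Glo, precede the luminescence read.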

[3] = qHTS assay to identify small molecule agonists of the NFkB signaling pathway - cell viability counter screen (AID 1159515; calls by dose curve; further: nearly all actives have a fitted effect of over 55% in size)
In short: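 Cells are seeded (2,000 NFkB-bla ME-180 per well), rested overnight, and dosed with DMSO-dissolved compounds for 5 hr at 37 C. Viability is then read by CellTiter-Glo luminescence after 30 min at room temperature.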

[4] = qHTS assay to identify small molecule agonists of the endoplasmic reticulum stress response signaling pathway (AID 1159516; active means well fitted activation curve with a large enough effect in the signal ratio in the repeat runs, not every such curve was filed as active; the % refers to the signal ratio)
In short: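 Cells are seeded at 1,500 per well and incubated overnight. Compounds in DMSO are added for 5 hr at 37 C, then beta-lactamase FRET substrate for 2 hr at room temperature, and fluorescence at 460 and 530 nm is measured.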

[5] = qHTS assay to identify small molecule agonists of the endoplasmic reticulum stress response signaling pathway - cell viability counter screen (AID 1159517; calls by dose curve;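 further: HeLa cells carrying an ER stress response element beta-lactamase reporter; nearly all actives have a fitted effect of over 50% in size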)
In short: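 Cpd-treated ESRE-bla HeLa (5 hr, 37 C) → LiveBLAzer 2 hr RT → CellTiter-Glo 30 min RT → luminescence.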

[6] = qHTS assay to identify small molecule antagonists of the retinoid-related orphan receptor gamma (ROR-gamma) signaling pathway - cell viability counter screen (AID 1159520); further: nearly all actives have a fitted effect of over 50% in size
In short: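 Tet-on ROR gamma CHO cells (1,000/well) were plated 4 hr, given compounds in DMSO for 2 hr at 37 C, then induced with 1 uM final doxycycline for 16 hr. Viability was read as ATP by CellTiter-Glo luminescence after 30 min.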

[7] = biological target: Nuclear receptor ROR-gamma (Homo sapiens) (UniProt P51449); assay: qHTS assay to identify small molecule antagonists of the retinoid-related orphan receptor gamma (ROR-gamma) signaling pathway (AID 1159521)
In short: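 Screening format: cell-based luciferase reporter in CHO cells with doxycycline-inducible RORγ. Compound pre-exposure lasts 2 h, doxycycline is 1 uM final, induction runs 16 h at 37 C, and ONE-Glo luminescence is read.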

[8] = qHTS assay to identify small molecule agonists of the AP-1 signaling pathway - cell viability counter screen (AID 1159525; calls by dose curve; further: nearly all actives have a fitted effect of over 55% in size)
In short: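 Each titration point was normalised to DMSO and tetra n-octyl ammonium bromide controls. The read was Cell Titer Glo luminescence after 30 min at RT, following 5 h compound exposure of ME-180 AP-1-bla cells at 37 °C.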

[9] = qHTS assay to identify small molecule agonists of the AP-1 signaling pathway (AID 1159526; calls by dose curve)
[10] = qHTS assay to identify small molecule agonists of the RXR signaling pathway - cell viability counter screen (AID 1159529)
In short: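 Viability read-out for the RXR-alpha agonist qHTS: luminescent CellTiter-Glo signal after 30 min at RT. HEK 293T bla reporter cells, 2% charcoal-stripped FBS, 16 hr compound incubation; tetraoctyl ammonium bromide as cytotoxic control.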

[11] = qHTS assay to identify small molecule antagonists of the retinoid acid receptor (RAR) signaling pathway - cell viability counter screen (AID 1159551); further: nearly all actives have a fitted effect of over 35% in size
In short: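 Cells (C3RL4) are plated, incubated overnight, dosed with compound in DMSO, then given retinol at 1 uM final. After 6 h at 37 C, CellTiter-Glo is added and luminescence read following 30 min at room temperature.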

[12] = qHTS assay to identify small molecule agonists of the retinoic acid receptor (RAR) signaling pathway (AID 1159553); details: C3RL4 RARE luciferase reporter, agonist, 6 h; activation: at 73.3 µM (top of the series)
In short: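 Seed C3RL4 reporter cells at 1,000 per well and incubate overnight at 37 C. Add compounds in DMSO, incubate 6 hr. Add luciferase reagent, wait 30 min at room temperature, read luminescence.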

[13] = qHTS assay to identify small molecule antagonists of the estrogen related receptor (ERR) signaling pathway from Tox21 library - cell viability counter screen (AID 1224834); further: nearly all actives have a fitted effect of over 30% in size
In short: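 ERR cells, 2,000/well; 6 h settle at 37 C/5% CO2; pin-tool compound transfer in DMSO; 17.5 h at 37 C; CellTiter-Fluor, 30 min; fluorescence intensity.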

[14] = qHTS assay to identify small molecule agonists of the constitutive androstane receptor (CAR) signaling pathway - cell viability counter screen (AID 1224836); further: nearly all actives have a fitted effect of over 45% in size
In short: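 Multiplexed viability check: HepG2-CYP2B6-hCAR cells, 15-point compound dosing, 0.75 uM PK11195 final, 23 h at 37 C, CellTiter-Fluor fluorescence.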

[15] = qHTS assay to identify small molecule antagonists of the constitutive androstane receptor (CAR) signaling pathway - cell viability counter screen (AID 1224837); further: nearly all actives have a fitted effect of over 45% in size
In short: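 Viability was measured with CellTiter-Fluor in a HepG2 line carrying stably transfected hCAR and a CYP2B6-2.2kb construct. Cells were exposed for 23 hr at 37 C to 15 compound concentrations with 50 nM CITCO as agonist.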

[16] = qHTS assay to identify small molecule antagonists of the retinoic acid receptor (RAR) signaling pathway (AID 1159552; further: nearly all actives have a fitted effect of over 50% in size)
In short: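 Using a RARE-driven luciferase construct in C3RL4 cells, retinol at 1 uM final provided the agonist stimulus while compounds were co-applied. After 6 hours at 37 C, luminescence was recorded to flag inhibitors of retinol signaling.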

[17] = biological target: Retinoic acid receptor RXR-alpha (Homo sapiens) (UniProt P19793); assay: qHTS assay to identify small molecule agonists of the RXR signaling pathway (AID 1159527; calls by dose curve; further: nearly all actives have a fitted effect of over 35% in size)
In short: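 Fluorescence ratio readout (460 vs 530 nm) from GeneBLAzer RXR-alpha HEK 293T cells after 16 hr compound treatment; cells seeded 5 hr beforehand in low-serum, charcoal-stripped medium.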

[18] = biological target: Nuclear receptor subfamily 1 group I member 3 (Homo sapiens) (UniProt Q14994); assay: qHTS assay to identify small molecule antagonists of the constitutive androstane receptor (CAR) signaling pathway (AID 1224838);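 further: HepG2 cells stably expressing hCAR with CYP2B6 luciferase reporter stimulated by CITCO; nearly all actives have a fitted effect of over 40% in size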
In short: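 Antagonist mode used CITCO at a final 50 nM to activate CAR in human hepatoma HepG2 cells carrying stable hCAR and a 2.2 kb CYP2B6 promoter-luciferase construct. Compounds were tested at 15 concentrations over 24 h, with luminescence as the end point.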

[19] = biological target: Luciferin 4-monooxygenase (Photinus pyralis) (UniProt P08659); assay: qHTS assay to identify small molecule inhibitors of firefly luciferase (AID 1224835); further: nearly all actives have a fitted effect of over 25% in size; further: potency means the concentration at half of the fitted maximal effect
In short: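 Quantitative HTS format; KM concentrations of both substrates. Purified P. pyralis FLuc activity quantified from luminescence images.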

Measured: Potency

Chain of Luciferin 4-monooxygenase (Photinus pyralis) (P08659 whole entry, looked up): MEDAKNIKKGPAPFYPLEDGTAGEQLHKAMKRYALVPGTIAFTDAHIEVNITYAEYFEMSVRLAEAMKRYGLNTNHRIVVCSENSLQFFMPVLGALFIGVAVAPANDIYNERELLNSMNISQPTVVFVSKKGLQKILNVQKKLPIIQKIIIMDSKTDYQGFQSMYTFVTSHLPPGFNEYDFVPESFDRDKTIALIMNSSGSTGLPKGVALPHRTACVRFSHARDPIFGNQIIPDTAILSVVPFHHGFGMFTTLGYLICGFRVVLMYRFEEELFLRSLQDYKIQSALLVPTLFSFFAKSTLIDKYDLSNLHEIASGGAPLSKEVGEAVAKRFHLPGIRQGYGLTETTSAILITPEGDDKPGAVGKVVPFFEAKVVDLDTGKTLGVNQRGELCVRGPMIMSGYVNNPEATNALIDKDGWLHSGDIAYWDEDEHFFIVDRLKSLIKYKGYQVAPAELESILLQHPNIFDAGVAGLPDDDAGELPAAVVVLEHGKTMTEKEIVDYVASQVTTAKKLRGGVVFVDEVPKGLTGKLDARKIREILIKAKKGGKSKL
Chain of Retinoic acid receptor RXR-alpha (Homo sapiens) (P19793 whole entry, looked up): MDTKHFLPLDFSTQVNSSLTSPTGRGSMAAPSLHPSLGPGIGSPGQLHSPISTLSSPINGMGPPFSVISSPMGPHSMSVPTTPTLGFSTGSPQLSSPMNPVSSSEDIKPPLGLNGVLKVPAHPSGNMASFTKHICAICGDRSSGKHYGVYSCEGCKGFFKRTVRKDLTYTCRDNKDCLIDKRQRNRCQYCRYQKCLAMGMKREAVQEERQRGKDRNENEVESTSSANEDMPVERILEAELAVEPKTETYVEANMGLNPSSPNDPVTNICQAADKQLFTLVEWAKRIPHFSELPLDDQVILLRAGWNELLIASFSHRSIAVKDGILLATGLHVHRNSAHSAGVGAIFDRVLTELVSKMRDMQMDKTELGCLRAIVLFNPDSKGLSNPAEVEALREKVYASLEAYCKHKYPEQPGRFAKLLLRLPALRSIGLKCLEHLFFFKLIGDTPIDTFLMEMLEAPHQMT
Chain of Nuclear receptor subfamily 1 group I member 3 (Homo sapiens) (Q14994 whole entry, looked up): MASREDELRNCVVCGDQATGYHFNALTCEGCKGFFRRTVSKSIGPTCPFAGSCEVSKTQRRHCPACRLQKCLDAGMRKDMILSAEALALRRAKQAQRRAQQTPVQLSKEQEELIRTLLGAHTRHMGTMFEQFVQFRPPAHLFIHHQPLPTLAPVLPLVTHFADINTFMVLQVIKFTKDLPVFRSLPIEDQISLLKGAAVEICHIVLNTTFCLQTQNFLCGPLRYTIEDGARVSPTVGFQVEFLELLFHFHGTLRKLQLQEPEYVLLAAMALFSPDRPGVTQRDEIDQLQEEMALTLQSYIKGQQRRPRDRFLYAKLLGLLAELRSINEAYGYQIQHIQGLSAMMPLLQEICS

C[C@H]1O[C@H](O[C@H]2[C@H](O)[C@@H](O)[C@@H](O[C@H]3[C@H](O)[C@@H](O)[C@H](O)O[C@@H]3CO)O[C@@H]2CO)[C@H](O)[C@@H](O)[C@@H]1N[C@H]1C=C(CO)[C@@H](O)[C@H](O)[C@H]1O
not listed: [16] | [17] | [18] | [19]
inactive: all other assays above

OC(CCN1CCCCC1)(c1ccccc1)c1ccccc1
not listed: [1] | [13] | [17] | [18] | [19]
inactive: all other assays above

CC(C)(C)c1ccc(C=O)cc1
not listed: [15] | [16] | [19]
inactive: all other assays above

C/C=C(\C)C(=O)OCC/C=C\CC
active: [19] 35.6 µM
not listed: [13] | [18]
inactive: all other assays above

CC1=CC[C@H](CC=O)C1(C)C
not listed: [2] | [11] | [13] | [14] | [18]
inactive: all other assays above

C=C[Si](C)(C)O[Si](C)(C)C=C
not listed: [15] | [18]
inactive: all other assays above

NS(=O)(=O)c1cc2c(cc1Cl)NC(CC1CCCC1)NS2(=O)=O (configuration not stated)
not listed: [1] | [7] | [16] | [18]
inactive: all other assays above

COc1cc(C=O)ccc1OC(=O)C(C)C
not listed: [3] | [11] | [16] | [17] | [18]
inactive: all other assays above

CNC(=O)C(c1ccccc1)c1ccccc1
not listed: [16] | [18]
inactive: all other assays above

CCCCCCCCOC(C)=O
not listed: [18]
inactive: all other assays above
